Reference: PubChem BioAssay
“And” between values parts separate entries of the source, which are not always exact repeats. Identical values can stand only once. Results filed as inconclusive are left out. The source made the active and inactive calls. Unless noted, cut-off not given; nearly all actives show AC50 up to about 26 µM.

Experiments:
[1] = kinase inhibitors against Plasmodium liver-stage infection, cell-based, known kinase inhibitor set, luminescence, hepatoma host viability (AID 624392; call rule not given here;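 further: infected cells incubated roughly two days before readout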); conditions: Plasmodium liver stage in hepatoma cells, luciferase luminescence, concentration not given here; liver cell % of control: measured here: host liver cell viability; parasite % of control: stronger effect = lower value
[2] = viability loss in pontine glioma line – cell-based, SU-DIPG-XXV, MIPE5.0, CellTiter-Glo, qHTS, dose response (AID 1347065); conditions: CellTiter-Glo ATP luminescence;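 further: cells exposed to compound for 48 hours before ATP readout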
[3] = SU-DIPG-VI glioma cell viability, MIPE4.0 library, CellTiter-Glo luminescence, qHTS (AID 1347066; cut-off not given, nearly all actives have AC50 up to about 30 µM;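 further: cells exposed to compound for 48 hours before readout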); conditions: CellTiter-Glo ATP luminescence
[4] = growth inhibition of DIPG glioma cells, dose response, cell-based, SU-DIPG-XIII, MIPE5.0, CellTiter-Glo, qHTS (AID 1347064; cut-off not given, nearly all actives have AC50 up to about 23 µM;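 on AC50: cells exposed to compound for 48 hours before the viability read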); conditions: SU-DIPG-XIII viability, CellTiter-Glo ATP luminescence
[5] = JHH-DIPG-1 glioma cell viability, MIPE5.0 library, CellTiter-Glo luminescence, qHTS (AID 1347067); conditions: JHH-DIPG-1 glioma viability, CellTiter-Glo ATP luminescence;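 further: cells exposed to compound for 48 hours before readout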
[6] = SU-DIPG-XXV glioma cell viability, MIPE5.0 library, qHTS (AID 1347068; cut-off not given, nearly all actives have IC50 up to about 30 µM;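 on IC50: cells exposed to compound for 48 hours before viability readout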)
[7] = sensitizers of A549 cells to miR-34 induction, primary screen, imaging, A549 dox-inducible miR-34, nuclei and caspase counts (AID 1347080;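 active means compounds whose cell count with miR-34 switched on is under 0.7 times the count with it off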); conditions: A549 miR-34 inducible, Hoechst nuclei count, 48 h
[8] = survival rescue of mitochondrial mutant cells in low glucose, primary screen, MELAS cybrids, Rieske KO mouse fibroblasts, CellTiter-Glo (AID 1508586;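 active means mean z-score across replicates of 1.96 or higher in either the MELAS or the Rieske mutant cell line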;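 further: z relative to plate mean and SD of compound and empty wells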)
[9] = liver-stage malaria parasite growth inhibition, primary screen, cell-based, HepG2, luciferase luminescence, HepG2 viability (AID 624349; in the data active means parasite load remaining mostly below about 12%, no sharp cut-off; inactive means mostly above about 10%;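 further: 100% = mean of DMSO negative control wells on the same plate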); conditions: P. berghei liver stage in HepG2, luciferase luminescence, concentration not given here; parasite load remaining: stronger effect = lower value; viability: measured here: HepG2 viability without parasites
[10] = modifiers of HSF1 nuclear foci, imaging, Selleck Cancer Library (AID 1347162; in the data active means plate-normalised HSF1 focus index below about 0.46); conditions: human cells, at 10 µM; SSMD: measured here: HSF1 foci SSMD mean; cell count: measured here: cell number; plate-normalised HSF1 focus index: stronger effect = lower value
[11] = ovarian cancer cell viability with rucaparib, profiling panel, oncology-focused library, rucaparib conditional (AID 1508598;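 active means normalized viability below 100% at a tested concentration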); conditions: patient-derived ovarian cancer cells, CellTiter-Glo viability, 144 h, stronger effect = lower value
[12] = stronger effect = lower value, cell number ratio, induced over uninduced
[13] = measured here: relative caspase fold change +Dox/-Dox
[14] = measured here: total cells with miR-34 induction, stronger effect = lower value
[15] = measured here: total cells without miR-34 induction
[16] = MELAS cybrid survival, CellTiter-Glo 48 h, stronger effect = higher value
[17] = Rieske KO mouse fibroblast survival, CellTiter-Glo 72 h

CN(C)CCOc1cc(-c2cn[nH]c2)ccc1NC(=O)C1COc2ccccc2O1 (stereo not given)
liver cell % of control [1]: 74.6% and 79.4% and 100%
parasite % of control [1]: 63.3% (inactive) and 69.1% (inactive) and 49.5% (inactive)
AC50 [2]: 7.42 µM (active)
outcome [3]: inactive

C[C@H](Nc1ncnc2nc[nH]c12)c1cc2ccc(F)cc2nc1-c1ccccn1
outcome [4]: inactive
outcome [5]: inactive
outcome [6]: inactive

CCNC1(C(N)=O)CCN(c2ncnc3c2nc(-c2ccccc2Cl)n3-c2ccc(Cl)cc2)CC1
AC50 [2]: 11.8 µM (active)

CNc1nc(Nc2cnn([C@H]3CCN(C4COC4)C[C@@H]3F)c2Cl)ncc1C(F)(F)F
AC50 [2]: 20.9 µM (active)

N#Cc1ccc(Cn2cncc2CN2CCN(c3cccc(Cl)c3)C(=O)C2)cc1
AC50 [2]: 9.34 µM (active)

Cc1ccc(C(=O)Nc2ccc(Oc3cc4cnn(C)c4cc3-c3cn[nH]c3)c(F)c2)c(=O)n1-c1ccc(F)cc1
AC50 [2]: 4.68 µM (active)

COC(=O)/C=C/C(=O)N(O)CCCCNCc1ccc(COC(=O)Nc2cccc3ccccc23)cc1
AC50 [2]: 20.9 µM (active)
AC50 [5]: 18.6 µM (active)

O=C(Nc1cnccc1Cl)N1CCN(Cc2ccc3c(c2)OC(F)(F)O3)CC1
outcome [4]: inactive
outcome [6]: inactive

Cc1nnn(C)c1-c1cnc2c3ccc(C(C)(C)O)cc3n([C@H](c3ccccc3)C3CCOCC3)c2c1
AC50 [2]: 0.372 µM (active)
AC50 [5]: 8.33 µM (active)

Cc1cc(C)c2c(c1)[C@@H](N(Cc1cc(C(F)(F)F)cc(C(F)(F)F)c1)c1nnn(C)n1)CCCN2CC1CCC(C(=O)O)CC1 (stereo not given in full)
AC50 [4]: 20.9 µM (active)
outcome [6]: inactive
fold change [7, 12]: 0.938 (inactive)
fold change [7, 13]: 0.636
cell count [7, 14]: 6920
cell count [7, 15]: 7380
z-score [8, 16]: -0.009 (inactive)
z-score [8, 17]: -0.0411

NCCCC[C@H](NC(=O)[C@@H](NC(=O)[C@H](Cc1c[nH]c2ccccc12)NC(=O)[C@H](CCCCN)NC(=O)[C@H](CCCCN)NC(=O)[C@H](Cc1c[nH]c2ccccc12)NC(=O)[C@H](Cc1c[nH]c2ccccc12)NC(=O)[C@H](CCCCN)NC(=O)[C@@H](N)CCCCN)C(c1ccccc1)c1ccccc1)C(N)=O
AC50 [2]: 20.9 µM (active)

COc1ccc2nc3n[nH]c(C)c3c(NCCOCCO)c2c1
parasite load remaining [9]: 46.1% (inactive)
viability [9]: 90.1%
outcome [4]: inactive
outcome [5]: inactive

OCCOc1ccc(/C(=C(/CCCl)c2ccccc2)c2ccccc2)cc1
outcome [4]: inactive
outcome [6]: inactive

Nc1nc(OC(c2ccc(-c3cccc(F)c3)cc2)C(F)(F)F)cc(-c2ccc(C[C@@H](N)C(=O)O)cc2)n1 (stereo not given in full)
AC50 [2]: 23.5 µM (active)

C[C@@H](Nc1cc(F)cc(F)c1)c1cc(C(=O)N(C)C)cc2c(=O)cc(N3CCOCC3)oc12
AC50 [2]: 9.34 µM (active)

C[C@@H](Nc1ncnc2[nH]c(-c3ccc(O)cc3)cc12)c1ccccc1
outcome [4]: inactive
outcome [6]: inactive

C[C@@H]1C[C@H](N)C[C@H](c2ccncc2NC(=O)c2ccc(F)c(-c3c(F)cccc3F)n2)C1
AC50 [2]: 9.34 µM (active)

CN1CC[C@@H](c2c(O)cc(O)c3c(=O)cc(-c4ccc(C(F)(F)F)cc4Cl)oc23)[C@@H]1CO
AC50 [2]: 23.5 µM (active)
outcome [5]: inactive

O=C(Nc1ccc(OC(F)(F)F)cc1)c1sccc1NCc1ccnc2ccccc12
AC50 [2]: 16.6 µM (active)
AC50 [5]: 5.9 µM (active)
outcome [6]: inactive
fold change [7, 12]: 0.889 (inactive)
fold change [7, 13]: 1.05
cell count [7, 14]: 4270
cell count [7, 15]: 4800
SSMD [10]: 2.93
cell count [10]: 7420
plate-normalised HSF1 focus index [10]: 1.18 (inactive)
z-score [8, 16]: -0.433 (inactive)
z-score [8, 17]: 0.766
viability ([11]; at 0.000305 µM, OCI-C5x cells, with rucaparib 10 µM, 100% = cells with rucaparib alone): 104% (inactive)
viability ([11]; at 0.000305 µM, OCI-C5x cells, without rucaparib): 102% (inactive)
viability ([11]; at 0.000305 µM, OCI-P5x cells, with rucaparib 20 µM, 100% = cells with rucaparib alone): 79.8% (active)
viability ([11]; at 0.000305 µM, OCI-P5x cells, without rucaparib): 88.5% (active)
viability ([11]; at 0.00122 µM, OCI-C5x cells, with rucaparib 10 µM, 100% = cells with rucaparib alone): 108% (inactive)
viability ([11]; at 0.00122 µM, OCI-C5x cells, without rucaparib): 110% (inactive)
viability ([11]; at 0.00122 µM, OCI-P5x cells, with rucaparib 20 µM, 100% = cells with rucaparib alone): 76.7% (active)
viability ([11]; at 0.00122 µM, OCI-P5x cells, without rucaparib): 81.1% (active)
viability ([11]; at 0.00488 µM, OCI-C5x cells, with rucaparib 10 µM, 100% = cells with rucaparib alone): 98.6% (active)
viability ([11]; at 0.00488 µM, OCI-C5x cells, without rucaparib): 105% (inactive)
viability ([11]; at 0.00488 µM, OCI-P5x cells, with rucaparib 20 µM, 100% = cells with rucaparib alone): 79.8% (active)
viability ([11]; at 0.00488 µM, OCI-P5x cells, without rucaparib): 79.7% (active)
viability ([11]; at 0.0195 µM, OCI-C5x cells, with rucaparib 10 µM, 100% = cells with rucaparib alone): 108% (inactive)
viability ([11]; at 0.0195 µM, OCI-C5x cells, without rucaparib): 113% (inactive)
viability ([11]; at 0.0195 µM, OCI-P5x cells, with rucaparib 20 µM, 100% = cells with rucaparib alone): 81% (active)
viability ([11]; at 0.0195 µM, OCI-P5x cells, without rucaparib): 79% (active)
viability ([11]; at 0.0781 µM, OCI-C5x cells, with rucaparib 10 µM, 100% = cells with rucaparib alone): 108% (inactive)
viability ([11]; at 0.0781 µM, OCI-C5x cells, without rucaparib): 113% (inactive)
viability ([11]; at 0.0781 µM, OCI-P5x cells, with rucaparib 20 µM, 100% = cells with rucaparib alone): 111% (inactive)
viability ([11]; at 0.0781 µM, OCI-P5x cells, without rucaparib): 108% (inactive)
viability ([11]; at 0.313 µM, OCI-C5x cells, with rucaparib 10 µM, 100% = cells with rucaparib alone): 98.2% (active)
viability ([11]; at 0.313 µM, OCI-C5x cells, without rucaparib): 110% (inactive)
viability ([11]; at 0.313 µM, OCI-P5x cells, with rucaparib 20 µM, 100% = cells with rucaparib alone): 107% (inactive)
viability ([11]; at 0.313 µM, OCI-P5x cells, without rucaparib): 110% (inactive)
viability ([11]; at 1.25 µM, OCI-C5x cells, with rucaparib 10 µM, 100% = cells with rucaparib alone): 94.5% (active)
viability ([11]; at 1.25 µM, OCI-C5x cells, without rucaparib): 107% (inactive)
viability ([11]; at 1.25 µM, OCI-P5x cells, with rucaparib 20 µM, 100% = cells with rucaparib alone): 103% (inactive)
viability ([11]; at 1.25 µM, OCI-P5x cells, without rucaparib): 112% (inactive)
viability ([11]; at 5 µM, OCI-C5x cells, with rucaparib 10 µM, 100% = cells with rucaparib alone): 89.4% (active)
viability ([11]; at 5 µM, OCI-C5x cells, without rucaparib): 117% (inactive)
viability ([11]; at 5 µM, OCI-P5x cells, with rucaparib 20 µM, 100% = cells with rucaparib alone): 77.3% (active)
viability ([11]; at 5 µM, OCI-P5x cells, without rucaparib): 54.8% (active)

Cc1nc(C)c(CN2CCN(C(c3ccc(F)cc3)c3ccc(F)cc3)CC2)nc1C
AC50 [2]: 23.5 µM (active)
outcome [5]: inactive
outcome [6]: inactive

Cc1nc(-c2cccnc2)sc1C(=O)Nc1ccccc1-c1cn2c(CN3CCOCC3)csc2n1
outcome [2]: inactive
outcome [6]: inactive

CCC(CC)C(c1ccc(Nc2nc3ccccc3s2)cc1)n1cncn1 (stereo not given)
AC50 [2]: 18.6 µM (active)
IC50 [6]: 20.9 µM (active)

CCCN(CCC)C(=O)C1=Cc2ccc(-c3ccc(C(=O)N4CCCC4)cc3)cc2N=C(N)C1
AC50 [2]: 20.9 µM (active)
AC50 [5]: 23.5 µM (active)
outcome [6]: inactive

Clc1cc2c(NC3CCCC3)nnc(-c3ccncc3)c2cc1Cl
AC50 [2]: 23.5 µM (active)
outcome [6]: inactive

Cc1nn(Cc2ccccc2Cl)c(C)c1CN(C)CC(O)COc1ccc(Cl)cc1 (stereo not given)
AC50 [2]: 20.9 µM (active)
AC50 [5]: 23.5 µM (active)

Cc1cccc(-c2[nH]c(CNc3ccccc3F)nc2-c2ccc3ncnn3c2)n1
outcome [2]: inactive
outcome [6]: inactive

O=C(NCCCNC(=O)c1ccc[nH]c1=O)c1cc(-c2ccccc2)on1
outcome [2]: inactive
AC50 [5]: 14.8 µM (active)
outcome [6]: inactive

Cc1ccc(NC(=O)c2ccc(CN3CCNCC3)cc2)cc1Nc1nccc(-c2cccnc2)n1
AC50 [2]: 23.5 µM (active)
outcome [5]: inactive
outcome [6]: inactive

Nc1nccc(-c2c(-c3ccc(F)cc3)ncn2C2CCN(Cc3ccon3)CC2)n1
outcome [2]: inactive
outcome [5]: inactive
outcome [6]: inactive

CC(C)(CNC(=O)c1cccc(-c2noc(C(F)(F)F)n2)c1)c1coc(-c2ccccc2)n1
AC50 [2]: 20.9 µM (active)
outcome [6]: inactive
